# Most compounds without a hit are left out; they make up all but 12% or so of the library.
# AMA1-RON2 inh: qHTS for Inhibitors of AMA1-RON; Towards Development of Antimalarial Drug Lead: Primary Screen; Plasmodium falciparum AMA1 (3D7) - RON2 peptide interaction; AlphaScreen AMA1-biotinylated RON2 peptide binding; Potency, µM (titrated, usually from 58.2 µM), most hits filed as inhibitors; 360,000 compounds, 0.2% hits; note: nearly all actives have a fitted effect of over 45% in size
#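 AMA1 (3D7) with his tag at 25 nM final met compounds first, then biotinylated RON2 peptide at 25 nM; detection used donor plus acceptor beads, 10 µg/mL apiece, read by AlphaScreen after 30 min at room temperature.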
# Pf growth 96h: Primary qHTS for delayed death inhibitors of the malarial parasite plastid, 96 hour incubation. AID 504834, 2011. 320,000 compounds, 6.9% hits. P. falciparum luciferase reporter growth, 96 h. Potency, µM (titrated, usually from 28.7 µM), most hits filed as inhibitors
#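 Cell-based qHTS: luciferase-tagged P. falciparum in erythrocytes (2% hematocrit, 0.05% parasitemia final) incubated with compounds for 96 hours, 37 C, 5% CO2; luciferase detection reagent then added and luminescence measured.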
# NS1 inh: qHTS Assay for Inhibitors of Influenza NS1 Protein Function | AID 2326, 2010 | 270,000 compounds, 0.4% hits | Potency, µM (highest dose often 46.1 µM); calls by dose curve; note: actives are rising curves; nearly all actives have a fitted effect of over 50% in size
#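 Recovery from NS1-induced slow growth read by OD600 in budding yeast switched to galactose assay medium (pH 6.0, -URA) at 1:100 dilution. Compound 23 nl per well; the matching strain lacking NS1 serves as control.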
# Pf growth 48h: Primary qHTS for delayed death inhibitors of the malarial parasite plastid, 48 hour incubation. P. falciparum luciferase growth in erythrocytes, 48 h. 310,000 compounds, 5.9% hits. Potency, µM (series often up to 28.7 µM), usual class: inhibitors
#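 Parasite viability was followed by luminescence of a genomically integrated firefly luciferase. Cultures held 0.1% parasitemia at 2% hematocrit (final), incubated under 5% CO2 at 37 C.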
# SARS PLP yeast: qHTS of Yeast-based Assay for SARS-CoV PLP; S. cerevisiae expressing SARS-CoV PLpro, growth rescue; 330,000 compounds, 0.19% hits; Potency, µM (highest dose often 32.9 µM), most hits filed as activators; AID 485353, 2010; calls by dose curve; note: nearly all actives have a fitted effect of over 55% in size
# HCV inhibitor: qHTS Assay for Inhibitors of Hepatitis C Virus (HCV); AID 651820, 2012; Potency, µM (titrated, usually from 41.8 µM), usual class: inhibitors; Huh7.5.1 HCVcc-Cre infection, luciferase reporter, 44 h; 340,000 compounds, 3.4% hits
#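 1,000 cells/well; 4 h culture; + compound; + HCVcc-Cre (~0.5 moi); 44 h; luciferase substrate, RT 15 min; read 15 sec.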
# A number is an active result; . = inactive; ? = inconclusive; / = not tested or not shown; ! = a repeat was not active; [ ] = another dose, or the depositor's remark. Unless noted, calls come from the whole dose curve; as a rule, active = well fitted curve in the direction sought with a large enough effect; inconclusive = small, poorly fitted or top-dose-only effect, or another doubt; inactive = no such curve, though single readings can be large; an effect the other way counts as inactive or inconclusive.
SMILES,AMA1-RON2 inh,Pf growth 96h,NS1 inh,Pf growth 48h,SARS PLP yeast,HCV inhibitor
Cc1cccc(N2CCN(C(=O)c3cc4cc(F)ccc4[nH]3)CC2)c1C,.,13µM,.,1.7µM,.,.
CCN(CC)S(=O)(=O)c1cccc(NC2=NCC(C)S2)c1 (configuration not stated),.,.,/,.,.,?
CN1C(=O)[C@H]2[C@@H](c3ccccc3)N[C@]3(CCCN(Cc4ccc(F)cc4)C3=O)[C@H]2C1=O,.,/,/,/,/,/
COc1ccc2oc(C(=O)N3CCN(C(c4ccccc4)c4ccccc4)CC3)c(C)c2c1,?,4.65µM,/,3.7µM,.,?
COC(=O)C1CCN(C2CN(Cc3ccccc3)S(=O)(=O)C2)CC1 (configuration not stated),.,/,/,/,/,/
Cn1c(O)c(C2=NNC(c3ccc(Cl)cc3)C2)c(=O)n(C)c1=O (configuration not stated),.,?,.,13.1µM,.,.
CC(C)CN1CCN(Cc2c[nH]c3ccccc23)CC1CCO (configuration not stated),.,9.28µM,?,.,.,.
Cc1ccc(SCc2cc(=O)[nH]c(/N=C(\N)Nc3ccccc3Sc3ccccc3)n2)cc1,.,10µM,.,?,.,.
COc1ccc(Cn2c(=N)c(C(=O)NCC3CCCO3)cc3c(=O)n4ccccc4nc32)cc1 (configuration not stated),.,?,.,?,.,.
CC(C)c1onc(C(=O)N2CCN(c3ccccc3)CC2)c1[N+](=O)[O-],.,?,.,5.22µM,.,.
Cc1ccc(OCc2ccc(C(=O)NN)o2)c([N+](=O)[O-])c1,.,?,.,.,.,.
C=CCn1c(SCc2c(C)noc2C)nc2sc3c(c2c1=O)CCCCC3,.,/,.,1.9µM,.,?
COc1ccc(C(=O)N/N=C/c2ccc(N3CCOCC3)s2)cc1OC,.,?,/,?,.,.
CCC(C)NC(=O)c1cc2cc3ccc(OC)cc3nc2s1 (configuration not stated),.,.,.,/,.,?
CCCCCc1cc(=O)oc2c(C(CCN3CCCCC3)c3cc(OC)c(OC)c(OC)c3)c(OC)cc(OC)c12 (configuration not stated),.,2.33µM,.,5.22µM,.,?
CCOC(=O)N1CCC(NC(=O)c2ccc3nc4ccccc4c(=O)n3c2)CC1,/,.,.,?,.,/
Cc1ccc(S(=O)(=O)N2CCN(C(=O)c3ccc(-n4cncn4)c([N+](=O)[O-])c3)CC2)cc1C,.,7.38µM,/,?,.,.
O=C(CCCOc1ccc(Br)cc1)Nc1ccc(S(=O)(=O)N2CCOCC2)cc1,.,8.28µM,/,?,.,?
CC(C)C[C@H](NC(=O)c1[nH]cnc1C(=O)N[C@@H](Cc1ccccc1)C(=O)OCc1ccccc1)C(=O)OCc1ccccc1,.,?,?,?,.,.
Cc1cc(C(=O)CCC(=O)NCc2ccccc2F)c(C)s1,.,.,/,.,.,.
CC(C)c1nc2oc3c(=O)[nH]cnc3c2c2c1CCC2,.,.,.,/,.,.
COc1cccc(CNCc2ccccc2OC)c1,.,.,.,.,.,.
Nc1nc(SCc2ccc(Cl)cc2Cl)ns1,.,.,.,.,.,.
Cc1cc(/C=C(\C#N)C(=O)NCc2cccs2)c(C)n1-c1ccc([N+](=O)[O-])cc1,.,?,.,2.33µM,.,?
Cc1cc(C(=O)Nc2c(F)cc(F)cc2Br)cs1,.,14.7µM,.,.,.,.
SMILES,AMA1-RON2 inh,Pf growth 96h,NS1 inh,Pf growth 48h,SARS PLP yeast,HCV inhibitor
C[C@]12c3[nH]c4ccc(Cl)cc4c3CCN1C(=O)[C@@H](CC(=O)NCCCn1ccnc1)C[C@@H]2C(=O)N1CCCCC1,.,/,/,/,.,?
CN1CCN(C(=O)c2cc3cc(F)ccc3[nH]2)CC1,.,.,.,15µM,.,.
Cc1[nH]nc(N=CC2=C(O)CC(c3ccco3)CC2=O)c1-c1ccccc1 (configuration not stated),.,7.4µM,.,?,.,?
O=C(COc1ccc(C(=O)c2ccccc2)cc1)NC1CCCCCC1,.,?,.,?,.,11.2µM
O=C(c1ccc(COc2c(F)c(F)cc(F)c2F)o1)N1CCN(c2ccccc2)CC1,.,.,.,?,.,.
COc1ccc(C2CC3(CC(C)(C)NC(=S)N3)Oc3cc(O)cc(C)c32)cc1 (configuration not stated),.,4.1µM,.,?,.,?
Nc1c(C(=O)NCC2CCCO2)c2nc3ccccc3nc2n1Cc1ccco1 (configuration not stated),.,.,.,9.3µM,.,.
O=C(N/N=C/c1ccccc1F)c1cc2c(ccc3ccccc32)o1,.,.,.,.,.,.
Cc1cccc(-c2nnc3sc(-c4ccccc4)nn23)c1,.,2.3µM,.,.,.,?
Cc1ccc(C(C)C)c(OCC(=O)NCC(c2cccs2)N2CCOCC2)c1 (configuration not stated),.,10µM,/,13µM,.,?
O=C(c1cc(F)ccc1F)C1CCCN(C(=O)CCN2CCCCO2)C1 (configuration not stated),.,?,.,.,.,.
COc1ccc(F)cc1-c1cc(C(=O)Nc2cccnc2)[nH]n1,.,/,/,/,/,/
CSc1ccc2c(c1)c(CCN)c(C)n2Cc1ccccc1Cl,/,/,.,/,/,/
Cc1ccc(NC(=O)C2=C(c3ccccc3)S(=O)(=O)CCS2(=O)=O)cc1,.,.,/,.,.,11µM
CCOC(=O)c1sc2nc(SCC#N)n(CCCN3CCCC3=O)c(=O)c2c1C,.,?,.,10µM,.,?
Cc1cc(C)c(S(=O)(=O)/N=C2/C=C(Sc3ncn[nH]3)C(=O)c3ccccc32)cc1C,.,10.4µM,/,1.65µM,.,?
O=C(Nc1ccc(CN2CCOCC2)cc1)c1ccc(Br)o1,.,.,.,.,.,.
COc1cc(C(=S)N2CCCC2)ccc1OCc1ccccc1,.,.,.,.,.,.
COc1cc(NC(=O)c2cc(OC)c(OC)c(OC)c2)cc(-n2cnnn2)c1,.,.,.,.,.,.
CC(C)CCOP(=O)(c1ccc(N(C)C)cc1)C(O)c1ccc(N(C)C)cc1 (configuration not stated),.,?,.,?,.,.
Cc1ccc(NC(=S)NNC(=O)C2CC2c2ccc(C)cc2)cc1 (configuration not stated),.,?,.,?,?,?
O=C1CNC(=O)/C1=C\N1CCN(C(c2ccccc2)c2ccccc2)CC1,.,3.29µM,.,.,.,?
COc1cccc(C2c3c(-c4cc(Cl)c(C)cc4O)n[nH]c3C(=O)N2Cc2cccnc2)c1 (configuration not stated),.,6.57µM,.,/,.,?
CC(C)(C)c1cc(C(=O)N/N=C/c2ccc(-c3ccccc3[N+](=O)[O-])o2)n[nH]1,.,10µM,.,12µM,.,?
O=C(COC(=O)/C=C/c1ccc(Cl)cc1Cl)NCC1CCCO1 (configuration not stated),.,/,/,/,.,.
CC(C(=O)OCC(=O)N1CCN(c2ccccc2)CC1)N1C(=O)c2ccccc2C1=O (configuration not stated),.,?,/,.,.,.
CSc1nnc(-c2ccccc2)o1,.,.,.,.,.,.

# Bioassay records deposited in PubChem by National Center for Advancing Translational Sciences (NCATS).
